Laboratory results taken from PubChem BioAssay (EPA / NIEHS).
The source made the active and inactive calls. How the source made its calls: active means hit-call score of the fitted dose curve at least 0.9, where 1 is the maximum; inactive means score below 0.9.

Experiments:
[1] = APR_HepG2_CellCycleArrest_1hr: Apredica 1-hour HepG2 Assay for Cell Cycle Arrest (AID 2282666); conditions: high-content imaging, actives raise or lower the signal
In short: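 HepG2 cells exposed for 1 h to 0.39–200 uM compound (0.5% DMSO). Fixed, Hoechst-stained nuclei imaged by ArrayScan; DNA content quantified by Cell Cycle analysis; bidirectional fit against DMSO.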

[2] = APR_HepG2_CellLoss_1hr: Apredica 1-hour HepG2 Assay for Cell Loss (AID 2282668); conditions: high-content imaging;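 further: curves fitted both ways against DMSO so gain or loss of cells counts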
In short: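 HepG2 cells were treated for 1 h with compound at 0.39–200 uM, in duplicate, in 0.5% DMSO. After formaldehyde fixation, Hoechst 33342-stained nuclei were imaged on an ArrayScan to count cells. Data were fitted bidirectionally versus DMSO.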

[3] = APR_HepG2_MicrotubuleCSK_1hr: Apredica 1-hour HepG2 Assay for Microtubule CSK Stabilty (AID 2282669); conditions: HepG2 microtubule cytoskeleton imaging, actives raise or lower the signal
In short: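 HepG2 cells exposed 1 h to 0.39–200 uM compound (0.5% DMSO, duplicates), then formaldehyde-fixed, permeabilized and immunostained for alpha-tubulin with Hoechst nuclei. Imaged by ArrayScan high-content analysis; bidirectional fit versus DMSO.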

[4] = APR_HepG2_NuclearSize_1hr: Apredica 1-hour HepG2 Assay for Nuclear Size (AID 2282670); conditions: high-content imaging, actives raise or lower the signal
In short: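 HepG2 cells dosed 1 hr with 0.39–200 uM compound (0.5% DMSO), formaldehyde-fixed, Hoechst 33342-stained and imaged at 20x; nuclear diameter from nuclear stain, fitted bidirectionally against DMSO.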

[5] = APR_HepG2_p53Act_1hr: Apredica 1-hour HepG2 Assay for p53 Activation (AID 2282671); conditions: high-content imaging, actives raise or lower the signal
In short: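 HepG2 cells treated 1 h with compound at 0.39–200 uM (10 concentrations, duplicate) in 0.5% DMSO. Formaldehyde-fixed, permeabilised cells immunostained for p53 with Hoechst 33342; high-content imaging, bidirectional fit versus DMSO.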

[6] = APR_HepG2_MitoticArrest_1hr: Apredica 1-hour HepG2 Assay for Mitotic Arrest (AID 2282672); conditions: high-content imaging, actives raise or lower the signal
In short: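 HepG2 cells exposed 1 hr to compounds at 0.39–200 uM (0.5% v/v DMSO final), then fixed in 3.7% formaldehyde and immunostained for phospho-histone H3 with Hoechst 33342. Mitotic arrest scored by automated fluorescence imaging, fitted bidirectionally versus DMSO.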

[7] = APR_HepG2_MitoMembPot_1hr: Apredica 1-hour HepG2 Assay for Mitochondrial Membrane Potential (AID 2282675); conditions: imaging, actives raise or lower the signal
In short: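 HepG2 cells dosed 1 hour with 0.39–200 uM compound in duplicate, 0.5% DMSO final. MitoTracker Red CMXRos (250 nM, 30 min) loaded before formaldehyde fixation; fluorescence quantified by high-content imaging, bidirectional fitting versus DMSO.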

[8] = APR_HepG2_StressKinase_1hr: Apredica 1-hour HepG2 Assay for Stress Kinase (AID 2282906); conditions: HepG2 stress kinase (phospho-c-Jun) imaging, actives raise or lower the signal
In short: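 HepG2 cells dosed 0.39-200 uM (0.5% DMSO) for 1 h, then formaldehyde-fixed. Stress kinase read by phospho-c-Jun immunofluorescence using high-content imaging; bidirectional fit vs DMSO.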

[9] = APR_HepG2_NuclearSize_24hr: Apredica 24-hour HepG2 Assay for Nuclear Size (AID 2282907); conditions: high-content imaging, actives raise or lower the signal
In short: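 HepG2, 24 hr dosing, 10-pt 0.39–200 uM, duplicates, 0.5% DMSO final; 3.7% formaldehyde fix, 0.5% Triton X-100; Hoechst 33342 nuclear stain; ArrayScan HCS, Cell Cycle analysis → nuclear size; bidirectional fit vs DMSO.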

[10] = APR_HepG2_CellLoss_24hr: Apredica 24-hour HepG2 Assay for Cell Loss (AID 2282908); conditions: high-content imaging;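 on AC50: fit in both directions so a hit may be cell loss or gain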
In short: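 10-pt dose, 0.39–200 uM, n=2/plate; DMSO 0.5% v/v final as negative control. Fix 3.7% formaldehyde 30 min RT, permeabilize 0.5% Triton X-100, stain Hoechst 33342 2 ug/mL, image 20x. Nuclear count, bidirectional fit vs DMSO.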

[11] = APR_HepG2_MicrotubuleCSK_24hr: Apredica 24-hour HepG2 Assay for Microtubule CSK Stabilty (AID 2282909); conditions: HepG2 microtubule cytoskeleton imaging, actives raise or lower the signal
In short: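 Human liver HepG2, 24 h dosing, 0.39–200 uM ×10 conc, dup, 0.5% DMSO. 3.7% formaldehyde fix, 0.5% Triton perm, anti-alpha-tubulin (1:200)/Cy5 secondary + Hoechst. HCS imaging, 6 fields/well; gain/loss fit vs DMSO.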

[12] = APR_HepG2_MitoticArrest_24hr: Apredica 24-hour HepG2 Assay for Mitotic Arrest (AID 2282910); conditions: high-content imaging, actives raise or lower the signal
In short: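 HepG2 cells, 24 h exposure at 0.39-200 uM (10 concentrations, duplicate, 0.5% DMSO). Fixed, stained for phospho-histone H3 with Hoechst; imaged by high-content microscopy, bidirectional fit versus DMSO.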

[13] = APR_HepG2_MitoMembPot_24hr: Apredica 24-hour HepG2 Assay for Mitochondrial Membrane Potential (AID 2282911); conditions: imaging, actives raise or lower the signal
In short: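 HepG2 cells exposed 24 h to 0.39–200 uM compounds in duplicate, 0.5% v/v DMSO final. MitoTracker Red CMXRos 250 nM loaded 30 min before formaldehyde fixation; high-content imaging at 20x, bidirectional fit versus DMSO.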

[14] = APR_HepG2_MitoMass_24hr: Apredica 24-hour HepG2 Assay for Mitochondrial Mass (AID 2282912); conditions: high-content imaging, actives raise or lower the signal
In short: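 Mitochondrial mass is read as MitoTracker Red fluorescence intensity from automated imaging, with bidirectional curve fitting relative to DMSO. HepG2 cells received compound (0.39–200 uM, 0.5% DMSO final) for 24 hr and were dye-loaded (250 nM, 30 min) before formaldehyde fixation.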

[15] = APR_HepG2_p53Act_24hr: Apredica 24-hour HepG2 Assay for p53 Activation (AID 2282913); conditions: high-content imaging, actives raise or lower the signal;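 further: p53 protein immunofluorescence averaged per cell in HepG2 with Hoechst nuclei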
In short: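 HepG2 cells exposed 24 h to compounds at 0.39–200 uM in duplicate, 0.5% v/v DMSO final; fixed, permeabilized, stained with anti-p53 antibody and Hoechst 33342; fluorescence imaging; bidirectional curve fit versus DMSO.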

[16] = APR_HepG2_CellCycleArrest_72hr: Apredica 72-hour HepG2 Assay for Cell Cycle Arrest (AID 2282914); conditions: high-content imaging, actives raise or lower the signal
In short: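 HepG2 cells exposed 72 h in duplicate to 0.39–200 uM compound, 0.5% DMSO final. Formaldehyde-fixed, Hoechst 33342-stained nuclei imaged at 20x, six fields per well; DNA content per valid cell quantified by cell-cycle image analysis, bidirectional fit versus DMSO.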

[17] = APR_HepG2_CellLoss_72hr: Apredica 72-hour HepG2 Assay for Cell Loss (AID 2282915); conditions: high-content imaging
In short: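 HepG2 cells exposed 72 h to compound at 0.39–200 uM (10 concentrations, duplicate) in 0.5% DMSO. Fixed with 3.7% formaldehyde and Hoechst 33342-stained. Imaged at 20x; nuclear count gives cell number, fitted bidirectionally versus DMSO.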

[18] = APR_HepG2_P-H2AX_1hr: Apredica 1-hour HepG2 Assay for H2AX Phosphorylation (AID 2282673); conditions: high-content imaging, actives raise or lower the signal
In short: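 HepG2 dosed 1 hr at 0.39-200 uM (0.5% DMSO final), duplicate. Fixed in 3.7% formaldehyde, Triton permeabilized, immunostained for phospho-histone H2A.x (1:200) with Hoechst 33342; ArrayScan 20x imaging, bidirectional fit vs DMSO.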

[19] = APR_HepG2_CellCycleArrest_24hr: Apredica 24-hour HepG2 Assay for Cell Cycle Arrest (AID 2282905); conditions: imaging, actives raise or lower the signal;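 further: cell cycle arrest scored as ratio of 2N to 4N nuclear DNA content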
In short: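 HepG2, 24 hr dosing, 10-pt 0.39–200 uM in duplicate, 0.5% DMSO. Fixed 3.7% formaldehyde, permeabilized 0.5% Triton X-100, Hoechst 33342 2 ug/mL. Imaged 20x; nuclear DNA content quantified; bidirectional fit vs DMSO.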

[20] = APR_HepG2_MitoMass_1hr: Apredica 1-hour HepG2 Assay for Mitochondrial Mass (AID 2282674); conditions: high-content imaging, actives raise or lower the signal
In short: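 HepG2 cells dosed 1 hr with 0.39-200 uM compound (0.5% DMSO), duplicate wells. Mitochondria stained with 250 nM MitoTracker Red CMXRos for 30 min before formaldehyde fixation, imaged at 20x by ArrayScan; bidirectional fit versus DMSO.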

Measured: AC50

CNc1cnn(-c2cccc(C(F)(F)F)c2)c(=O)c1Cl
not listed: [18] | [19] | [20]
inactive: all other assays above

S=C1NCCN1
not listed: [4] | [7] | [19] | [20]
inactive: all other assays above

CCc1cccc(CC)c1N(COC)C(=O)CCl
inactive: [1] | [2] | [3] | [6] | [18] | [8] | [13] | [14] | [16]
active: [10] 92.5 µM | [11] 55.7 µM | [12] 62.4 µM | [17] 17.2 µM

CCCSP(=O)(OCC)SCCC
not listed: [4] | [5] | [9] | [15] | [20]
inactive: all other assays above

CCOP(=S)(Oc1cnc(C(C)(C)C)nc1)OC(C)C (centres undefined)
active: [19] 152 µM | [16] 113 µM | [17] 82.7 µM
not listed: [9] | [18]
inactive: all other assays above

CCCSP(=O)(OCC)Oc1ccc(Br)cc1Cl (centres undefined)
active: [10] 108 µM | [11] 113 µM | [17] 114 µM
not listed: [4] | [7] | [9] | [18] | [19] | [20]
inactive: all other assays above

CC(=NC#N)N(C)Cc1ccc(Cl)nc1
not listed: [4] | [7] | [20]
inactive: all other assays above

Cc1nn(-c2cc(NS(C)(=O)=O)c(Cl)cc2Cl)c(=O)n1C(F)F
not listed: [18]
inactive: all other assays above
